# From publication PMC7862700, “An all-to-all approach to the identification of sequence-specific readers for epigenetic DNA modifications on cytosine”
# Key:
# Assay in all cases: DAPPL (digital affinity profiling via proximity ligation, sequencing); 10 mM Tris-HCl pH 7.5, 50 mM NaCl, 1 mM DTT, 4% glycerol, room temperature, 30 min; GST-TFs on glutathione beads, 16-mer random dsDNA library, 0.1% formaldehyde crosslink after washing; high values mean tight binding
# Details in all cases: protein: recombinant; tags: N-terminal GST; dsDNA, one strand shown
# FLI1 = molecular target: T1, FLI1 (Homo sapiens, UniProt Q01543 1-452)
# T1 sequence: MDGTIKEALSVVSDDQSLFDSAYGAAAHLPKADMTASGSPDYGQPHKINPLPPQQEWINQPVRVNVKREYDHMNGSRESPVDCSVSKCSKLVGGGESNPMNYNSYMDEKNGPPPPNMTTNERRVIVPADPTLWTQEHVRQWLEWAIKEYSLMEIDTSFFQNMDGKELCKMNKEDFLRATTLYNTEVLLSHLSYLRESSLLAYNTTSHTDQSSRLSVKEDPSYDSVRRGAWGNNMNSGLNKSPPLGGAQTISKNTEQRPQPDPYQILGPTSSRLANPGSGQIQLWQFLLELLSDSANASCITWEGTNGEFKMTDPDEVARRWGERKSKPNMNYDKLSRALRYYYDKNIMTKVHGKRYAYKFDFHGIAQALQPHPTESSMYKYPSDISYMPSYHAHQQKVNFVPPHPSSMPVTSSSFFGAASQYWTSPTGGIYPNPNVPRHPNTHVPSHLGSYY
# Method in brief: (§1)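 Pools of DNA-barcoded human transcription factors, expressed in yeast as GST fusions on glutathione beads and combined with a tag-only sample, were incubated with 200 nmole of a 16-mer random double-stranded DNA library. Incubation took 30 min at room temperature in Tris/NaCl/DTT/glycerol buffer and was followed by washing, 0.1% formaldehyde crosslinking, proximity ligation (BsaI/T4 ligase, 1 h, 37 °C), PCR amplification and sequencing on an Illumina NextSeq500. Binding signal is the ratio of a hexamer's read frequency for a factor to its frequency for the tag-only sample.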
# ELK1 = molecular target: T2, ELK1 (Homo sapiens, UniProt P19419 1-428)
# T2 sequence: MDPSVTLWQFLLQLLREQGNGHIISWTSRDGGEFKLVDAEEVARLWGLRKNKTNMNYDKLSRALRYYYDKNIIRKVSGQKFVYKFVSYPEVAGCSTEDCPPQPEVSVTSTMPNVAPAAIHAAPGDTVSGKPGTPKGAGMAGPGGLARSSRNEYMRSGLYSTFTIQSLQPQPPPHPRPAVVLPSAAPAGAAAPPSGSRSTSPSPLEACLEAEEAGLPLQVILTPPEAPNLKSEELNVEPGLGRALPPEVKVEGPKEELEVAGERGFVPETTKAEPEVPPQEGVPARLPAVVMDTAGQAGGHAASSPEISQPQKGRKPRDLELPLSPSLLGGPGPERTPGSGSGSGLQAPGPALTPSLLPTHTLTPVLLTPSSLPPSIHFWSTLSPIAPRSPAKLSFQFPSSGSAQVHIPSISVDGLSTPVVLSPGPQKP
# Method in brief: as §1
# GABPA = molecular target: T3, GABPA (Homo sapiens, UniProt Q06546 1-454)
# T3 sequence: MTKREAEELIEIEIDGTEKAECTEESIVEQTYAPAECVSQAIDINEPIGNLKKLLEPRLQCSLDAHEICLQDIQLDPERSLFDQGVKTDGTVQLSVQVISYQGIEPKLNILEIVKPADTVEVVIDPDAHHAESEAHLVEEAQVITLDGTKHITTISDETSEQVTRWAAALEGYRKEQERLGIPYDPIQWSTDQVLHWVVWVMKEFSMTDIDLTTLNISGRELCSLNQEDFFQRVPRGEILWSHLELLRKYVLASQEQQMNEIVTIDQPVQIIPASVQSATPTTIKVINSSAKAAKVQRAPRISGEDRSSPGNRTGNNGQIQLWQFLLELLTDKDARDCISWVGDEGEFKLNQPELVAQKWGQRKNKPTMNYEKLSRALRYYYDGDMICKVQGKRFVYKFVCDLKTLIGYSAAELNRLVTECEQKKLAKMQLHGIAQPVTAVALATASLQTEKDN
# Method in brief: as §1
# ERG = molecular target: T4, ERG (Homo sapiens, UniProt P11308 1-479)
# T4 sequence: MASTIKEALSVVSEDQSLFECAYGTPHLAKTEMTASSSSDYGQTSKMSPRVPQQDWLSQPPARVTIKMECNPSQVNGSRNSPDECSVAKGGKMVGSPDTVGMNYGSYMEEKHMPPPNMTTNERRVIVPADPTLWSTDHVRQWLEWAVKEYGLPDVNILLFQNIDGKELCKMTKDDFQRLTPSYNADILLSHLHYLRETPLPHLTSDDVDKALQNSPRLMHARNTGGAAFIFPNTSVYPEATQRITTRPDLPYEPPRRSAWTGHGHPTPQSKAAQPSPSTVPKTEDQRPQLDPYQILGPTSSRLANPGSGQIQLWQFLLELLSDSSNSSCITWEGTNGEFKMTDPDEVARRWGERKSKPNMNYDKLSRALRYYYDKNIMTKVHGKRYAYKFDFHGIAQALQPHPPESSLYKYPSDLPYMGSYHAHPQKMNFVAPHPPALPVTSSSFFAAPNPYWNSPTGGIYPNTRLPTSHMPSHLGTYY
# Method in brief: as §1
# ELF1 = ELF1 (Homo sapiens, UniProt P32519 1-619)
# Method in brief: as §1
# EHF = molecular target: T5, EHF (Homo sapiens, UniProt Q9NZC4 1-300)
# T5 sequence: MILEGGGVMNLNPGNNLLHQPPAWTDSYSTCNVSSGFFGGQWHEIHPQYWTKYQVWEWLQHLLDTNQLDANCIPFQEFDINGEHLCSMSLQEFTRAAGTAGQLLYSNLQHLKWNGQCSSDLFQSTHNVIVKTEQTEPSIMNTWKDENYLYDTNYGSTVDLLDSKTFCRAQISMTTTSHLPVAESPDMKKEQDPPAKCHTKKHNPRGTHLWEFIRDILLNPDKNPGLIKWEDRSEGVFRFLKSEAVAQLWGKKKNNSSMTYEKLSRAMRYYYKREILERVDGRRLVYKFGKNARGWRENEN
# Method in brief: as §1
# SPI1 = SPI1 (Homo sapiens, UniProt P17947 1-270)
# Method in brief: as §1
# SPIB = SPIB (Homo sapiens, UniProt Q01892 1-262)
# Method in brief: as §1
# ELK3 = molecular target: T6, ELK3 (Homo sapiens, UniProt P41970 1-407)
# T6 sequence: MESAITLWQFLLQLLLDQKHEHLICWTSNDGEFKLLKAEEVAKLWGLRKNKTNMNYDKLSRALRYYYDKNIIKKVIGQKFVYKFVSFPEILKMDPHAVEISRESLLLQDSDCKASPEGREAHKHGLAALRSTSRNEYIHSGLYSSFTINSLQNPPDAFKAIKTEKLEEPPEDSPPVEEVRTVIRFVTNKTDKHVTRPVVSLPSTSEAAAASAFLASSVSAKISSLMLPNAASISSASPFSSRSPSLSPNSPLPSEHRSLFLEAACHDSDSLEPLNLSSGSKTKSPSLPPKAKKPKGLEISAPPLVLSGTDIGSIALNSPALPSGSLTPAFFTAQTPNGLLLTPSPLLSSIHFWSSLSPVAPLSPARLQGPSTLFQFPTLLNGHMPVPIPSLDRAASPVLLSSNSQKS
# Method in brief: as §1
# ELF1, sequence (P32519 whole entry): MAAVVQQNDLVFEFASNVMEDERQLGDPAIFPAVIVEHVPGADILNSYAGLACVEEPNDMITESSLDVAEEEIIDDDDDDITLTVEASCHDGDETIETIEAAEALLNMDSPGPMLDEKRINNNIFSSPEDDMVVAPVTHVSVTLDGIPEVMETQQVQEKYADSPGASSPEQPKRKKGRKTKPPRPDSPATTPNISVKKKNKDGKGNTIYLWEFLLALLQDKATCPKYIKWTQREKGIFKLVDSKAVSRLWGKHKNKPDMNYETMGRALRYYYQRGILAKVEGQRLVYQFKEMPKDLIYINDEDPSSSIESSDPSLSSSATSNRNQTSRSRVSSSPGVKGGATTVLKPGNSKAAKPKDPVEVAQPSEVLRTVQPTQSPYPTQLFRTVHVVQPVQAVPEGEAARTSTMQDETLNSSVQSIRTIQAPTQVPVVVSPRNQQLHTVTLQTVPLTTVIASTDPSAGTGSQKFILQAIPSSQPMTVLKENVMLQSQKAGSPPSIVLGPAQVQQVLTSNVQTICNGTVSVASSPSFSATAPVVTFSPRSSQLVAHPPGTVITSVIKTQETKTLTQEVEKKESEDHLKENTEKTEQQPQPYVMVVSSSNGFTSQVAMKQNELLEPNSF
# SPIB, sequence (Q01892 whole entry): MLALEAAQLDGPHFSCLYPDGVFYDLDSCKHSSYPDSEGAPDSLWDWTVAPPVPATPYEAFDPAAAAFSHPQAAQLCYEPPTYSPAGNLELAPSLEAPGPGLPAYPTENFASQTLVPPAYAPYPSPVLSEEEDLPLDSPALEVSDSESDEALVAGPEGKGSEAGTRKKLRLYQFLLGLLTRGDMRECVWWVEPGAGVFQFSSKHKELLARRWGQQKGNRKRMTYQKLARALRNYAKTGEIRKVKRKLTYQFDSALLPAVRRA
sequence,measurement,setting,value
CTTCGA,binding signal,FLI1,"1.4 fold enrichment (6-mer frequency, TF over GST control)"
same,binding signal,ELK1,"1.33 fold enrichment (6-mer frequency, TF over GST control)"
same,binding signal,GABPA,"1.25 fold enrichment (6-mer frequency, TF over GST control)"
same,binding signal,ERG,"1.49 fold enrichment (6-mer frequency, TF over GST control)"
same,binding signal,ELF1,"1.41 fold enrichment (6-mer frequency, TF over GST control)"
same,binding signal,EHF,"1.19 fold enrichment (6-mer frequency, TF over GST control)"
same,binding signal,SPI1,"1.3 fold enrichment (6-mer frequency, TF over GST control)"
same,binding signal,SPIB,"1.31 fold enrichment (6-mer frequency, TF over GST control)"
same,binding signal,ELK3,"1.57 fold enrichment (6-mer frequency, TF over GST control)"
